The list is not random: actives were taken first. Their share in the collection is about 12%.
ROMK primary: modulators of human ROMK potassium channel; P48048; Tet-inducible ROMK, thallium flux fluorescence; actives lie on both sides; B-score at 10 µM; actives 2% (n = 130,000);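 active = signal ratio slope over the read window, or its plate-corrected B-score, at least 3 SD from the plate mean, either direction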;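 also: B-score of the F/F0 ratio slope over 7 to 12 s after thallium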
Target sequence (P48048 whole entry, looked up): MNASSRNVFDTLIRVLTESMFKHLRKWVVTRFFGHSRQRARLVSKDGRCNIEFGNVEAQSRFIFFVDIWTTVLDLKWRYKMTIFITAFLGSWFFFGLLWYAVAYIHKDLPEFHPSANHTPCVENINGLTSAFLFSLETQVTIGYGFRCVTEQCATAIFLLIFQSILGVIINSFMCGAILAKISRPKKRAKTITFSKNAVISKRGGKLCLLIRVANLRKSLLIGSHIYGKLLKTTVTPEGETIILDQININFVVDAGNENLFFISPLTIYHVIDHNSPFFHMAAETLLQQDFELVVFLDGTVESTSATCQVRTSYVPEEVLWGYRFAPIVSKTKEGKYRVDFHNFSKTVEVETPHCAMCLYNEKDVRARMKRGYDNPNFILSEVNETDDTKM
KCC2 mod: modulates chloride dependent transport by human KCC2. Q9H2X9. KCC2 cells, thallium flux FluoZin-2 fluorescence. B-score of Tl+ flux slope (higher = more flux/activation; lower = inhibition) at 10 µM. actives 2.2% (n = 190,000);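 active = thallium flux slope and its plate-corrected score both differing from the plate sample mean at a set confidence after two filtering rounds, in either direction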;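 also: slope of fluorescence scaled to starting intensity during 10 to 20 s after thallium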
WT yeast gro inh: growth inhibition of WT yeast, mitochondrial fusion screen; mitochondrial fusion phenotypic screen, WT strain; inhibition, % at 10 µM; actives 2.1% (n = 190,000); AID 1362; in the data active = inhibition above about 58%; tested in S. cerevisiae
L major viab: reduces viability of Leishmania major promastigotes. AID 1063. inhibition, % at 10 µM. resazurin fluorescence viability. actives 9% (n = 200,000); in the data active = inhibition above about 50%;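 also: promastigotes grown with compound for 44 hours at 28 °C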
Calpain2 inh: blocks pig calpain II enzyme activity. inhibition, % at 16 µM. actives 0.37% (n = 220,000). AID 1236. purified calpain II, fluorogenic peptide substrate, 30 min;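 active = inhibition above about 50%, limit read from the data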
Of the large screens only hits and unclear results are named; the others gave an inactive call.

CCOC(=O)c1csc(NC(=O)Nc2cccc(Cl)c2)n1	L major viab 87 (no result: ROMK primary)
CC1=NN(c2ccccc2)C(=O)/C1=C\c1c(C)[nH]n(-c2ccccc2)c1=O	ROMK primary -3.65
Cc1cc(C(=O)N2CCN(C/C=C/c3ccccc3)CC2)cs1	none (no result: ROMK primary)
Cc1ccsc1C(=O)C1CCCN(Cc2cccn2-c2ccc(Cl)cn2)C1 (stereo not drawn)	L major viab 94 (no result: KCC2 mod)
CCn1c(=S)[nH]c2c(c1=O)C(C)(C)Cc1ccccc1-2	ROMK primary 4, KCC2 mod 151
CCn1ccnc1CN1CCCC(CO)(Cc2cccc(OC)c2)C1 (stereo not drawn)	L major viab 96
COc1ccc(NC(=S)N/N=C2/CCCc3c(C)cc(C)cc32)cc1	none
Cn1c(Cl)c(/C=N/OC(=O)c2ccc(Cl)cc2)c2ccccc21	none (no result: ROMK primary)
CCOC(=O)C1=C(c2ccccc2)NC(=O)NC1c1cc(Cl)c(O)c(OC)c1 (stereo not drawn)	none
COc1ccc(C(=O)C2CCCN(Cc3cnc(N4CCCC4)s3)C2)cc1OC (stereo not drawn)	L major viab 71.8 (no result: KCC2 mod)
Cc1cc(NC(=O)NC2CC(=O)N(c3ccc4c(c3)OCCO4)C2)no1 (stereo not drawn)	none
CC(C)CN1CN(Cc2ccccc2)CNC1=S	none
CC(/C=N/NC(=O)c1cc(-c2ccccc2)nc2ccccc12)=C\c1ccco1	L major viab 98 (no result: ROMK primary)
COC(=O)CSc1nnc(CNC(=O)c2ccc(S(=O)(=O)N3CCOCC3)cc2)n1C	none
O=C(N/N=C/c1ccc([N+](=O)[O-])s1)c1ccncc1	L major viab 100 (no result: ROMK primary)
O=Nc1ccc(O)c2ncccc12	none (no result: ROMK primary, WT yeast gro inh, L major viab)
Cc1ccc(S(=O)(=O)N2CCCN(C(=O)OC(C)(C)C)CC2)cc1	none (no result: WT yeast gro inh, L major viab)
Cc1cccc(C)c1OCC(O)Cn1c2ccccc2c2ccccc21 (stereo not drawn)	WT yeast gro inh 83
O=S(=O)(c1ccccc1F)N1CCN(CC(O)c2ccccc2)CC1 (stereo not drawn)	none
C=CCNCCCCOc1ccc(Br)cc1C	L major viab 98.6
CC1=NN(C(N)=S)C(=O)C1N=Nc1ccccc1C (stereo not drawn)	KCC2 mod 18, WT yeast gro inh 65 (no result: ROMK primary)
COc1c(Cl)cnn(-c2ccc(Cl)c(Cl)c2)c1=O	none
CC(=O)c1c(C)[nH]c(C(=O)CSc2nnc(-c3cccs3)n2Cc2ccccc2)c1C	L major viab 78
O=C(CN1C(=O)c2cccc3cccc1c23)N1CCN(Cc2ccc3c(c2)OCO3)CC1	L major viab 88 (no result: ROMK primary)
CCC(Sc1nc2ccccc2o1)C(=O)Nc1nnc(C)s1 (stereo not drawn)	L major viab 55
Cc1ccc(OCC(O)Cn2c3ccccc3c3ccccc32)cc1 (stereo not drawn)	none (no result: ROMK primary, KCC2 mod)
CC12CCC(C(=O)N(CC(O)CN3CCN(Cc4ccccc4)CC3)C1=O)C2(C)C (stereo not drawn)	none (no result: WT yeast gro inh, L major viab)
COc1ccc2cc(C(=O)C3CCCN(C(=O)c4snnc4C)C3)ccc2c1 (stereo not drawn)	none
COc1ccccc1NC(=O)CC1S/C(=N/N=C2\CCCc3ccccc32)NC1=O (stereo not drawn)	WT yeast gro inh 63 (no result: ROMK primary, KCC2 mod)
O=C(CC1S/C(=N/N=C/c2cccs2)NC1=O)Nc1ccccc1F (stereo not drawn)	none
O=C(CCC1CCCCC1)NCc1ccccn1	none
O=C(COc1c(Cl)cc(Cl)cc1Cl)c1ccc(Cl)cc1	none
CC(C)(C)N=C1NN=C(c2cc3ccccc3o2)CS1	WT yeast gro inh 67 (no result: ROMK primary)
CC(C)OP(=O)(c1ccc(N(C)C)cc1)C(O)c1cccnc1 (stereo not drawn)	none (no result: ROMK primary, WT yeast gro inh, L major viab)
O=C(Cc1ccccc1)NNc1c2ccccc2nc2ccccc12	WT yeast gro inh 59
CC(OC(=O)c1cc2sccc2n1C)C(=O)NC(C)(C)C (stereo not drawn)	none
CCc1ccccc1NC(=O)/C(C#N)=C/c1ccc(Sc2ccccc2)o1	L major viab 93
C=CCn1c(SCc2csc(C)n2)nc2sc3c(c2c1=O)CCCC3	WT yeast gro inh 70 (no result: KCC2 mod)
CNC(=S)N(CCc1c(C)[nH]c2ccccc12)Cc1ccco1	none
CCC(C)c1ccc(OCCN2CCCC2)cc1 (stereo not drawn)	L major viab 96
CC(C)Oc1ccc(OCCCN2CCCCCC2)cc1	L major viab 100 (no result: KCC2 mod)
COc1ccc(CCN=C(NS(=O)(=O)c2ccccc2)c2ccccc2)cc1OC	none
COCCNc1nnnc2c1sc1nc(N3CCOCC3)c3c(c12)CCCC3	L major viab 61.6
COc1ccc2[nH]c(C)c(CCNC(=S)Nc3ccc(C)cc3)c2c1	L major viab 92
COc1ccc(-c2cc(C(=O)NCc3cn(C)nc3C)c3ccccc3n2)cc1OC	Calpain2 inh 52
COc1ccc(/C=C2\CCCC3C2=NN(C(=O)COC(=O)CNC(=O)c2ccccc2)C3c2ccc(OC)cc2)cc1 (stereo not drawn)	none
Nc1nc(CN2CCC(Cc3ccccc3)CC2)nc(Nc2ccccc2)n1	L major viab 100
Cn1ccnc1SCC(=O)c1ccc(Br)cc1	WT yeast gro inh 67.1 (no result: ROMK primary, KCC2 mod)
O=C(/C=C/c1ccccc1Cl)N1CCN(c2ncccn2)CC1	L major viab 59 (no result: ROMK primary)
CCCCC(=O)Nc1ccc(C(=O)NCCc2ccc(S(N)(=O)=O)cc2)cc1	none
O=C(NCc1ccccc1)NC1(C(=O)N2CCN(c3ccccc3)CC2)CCCCC1	L major viab 54 (no result: ROMK primary, KCC2 mod)
Cc1ccc(CNC(=O)CNC(=S)N(Cc2ccccc2)Cc2ccccc2F)cc1	WT yeast gro inh 74
CC(C)(C)OC(=O)N/N=C\c1ccc([N+](=O)[O-])s1	L major viab 80 (no result: ROMK primary)
O=C(Nc1ccc(Cl)cc1)c1ccc(-c2ccccn2)s1	none (no result: WT yeast gro inh, L major viab)
O=C(NNC(=O)c1cccnc1)NC1CCCCC1	none
CCOC(=O)C(C(=O)Nc1cccc(C)n1)C1CCCCC1 (stereo not drawn)	none (no result: ROMK primary)
N#C/C(=C\c1c[nH]c2ccccc12)C(=O)Nc1ncc(Cc2ccc(Cl)cc2Cl)s1	none (no result: ROMK primary)
CCc1ccc(NC(=S)N2CCCCCCC2)cc1	WT yeast gro inh 64, L major viab 56
O=C(N/N=C/c1ccc(-c2ccc([N+](=O)[O-])cc2)o1)c1cccnc1	none (no result: ROMK primary, KCC2 mod, WT yeast gro inh, L major viab)
CC(=O)Nc1cc[n+](C(C)C(=O)c2ccc(Br)cc2)cc1 (stereo not drawn)	none
COc1ccc(CCN(Cc2cccs2)S(=O)(=O)c2ccc(S(=O)(=O)N3CCCCCC3)cc2)cc1OC	none (no result: ROMK primary)
O=C(NCCCN1CCN(c2cccc(Cl)c2)CC1)C1(S(=O)(=O)c2ccc(Cl)cc2)CC1	L major viab 100 (no result: ROMK primary)
S=C(Nc1cccc(Cl)c1)NC1CC2CCCC(C1)N2C1CCCC1 (stereo not drawn)	L major viab 73
CCC(Oc1ccccc1)C(=O)Nc1ccsc1C(=O)OC (stereo not drawn)	L major viab 74
COc1ccc(C)cc1N1C(=N)/C(=C2/Nc3ccccc3S2)C(c2ccccc2)C1=O (stereo not drawn)	WT yeast gro inh 84, L major viab 100
Cn1c(=O)c2c(nc(CN3CCc4ccccc4C3)n2CCc2ccccc2)n(C)c1=O	none (no result: WT yeast gro inh, Calpain2 inh)
O=C(NNC(=O)c1cc(-c2ccccc2)n(-c2ccccc2)n1)c1cccc([N+](=O)[O-])c1	KCC2 mod 15 (no result: ROMK primary)
COc1ccc(NC(=S)Nc2cccc(S(=O)(=O)N3CCCCC3)c2)cc1	L major viab 95.3 (no result: ROMK primary)
